Source: ChEMBL document CHEMBL4513216, “Probing the Open Global Health Chemical Diversity Library for Multistage-Active Starting Points for Next-Generation Antimalarials” (ACS Infect Dis, 2020)
The whole screen tested about 69,000 compounds, of which about 8,600 (12%) showed an effect of 50% or more. The list comes from a sample in which strong results are over-represented; it also holds similar structures and randomly drawn compounds.

Test system: Plasmodium berghei
Assay: Screen against P. berghei liver stage (PbLuc), transformed with Luciferase, at 10uM
Assay type: functional, HepG2
Settings: tested at 10 uM

SMILES	INHIBITION
CN(C(=O)OC(C)(C)C)C1CCN(C(=O)c2ccc(Cl)o2)C1 (stereo not drawn)	-12.3%
Cc1ccccc1CN1CCC(c2nn(CCN)c3nccnc23)C1 (stereo not drawn)	43.6%
Cc1ccc2c(c1)c(CNC(=O)C1CC(=O)N(C3CC3)C1)nn2C (stereo not drawn)	-6.34%
Cc1ccc(OCc2occc2C(=O)N2CCCCC(N)C2)cc1 (stereo not drawn)	11.8%
Cc1n[nH]c2c1C(c1ccc3c(c1)OCO3)SCC(=O)N2 (stereo not drawn)	9.32%
COc1cccc(SCC(=O)N2CCC(N3CCCC3=O)CC2)c1	43.9%
Cc1ccc2c(c1)c(CNC(=O)C1CC(=O)N(C3CCCC3)C1)nn2C (stereo not drawn)	38.5%
CSc1nccc(N2CCC(NCCN3CCOCC3)CC2)n1	53.6%
Cc1cc(C[C@@H]2CCC[C@H]2NCc2c[nH]nc2-c2ccccc2)on1	5.56%
c1ccc(NCc2cn3c(n2)CNCC3)nc1	42.6%
CCC(C)(CC)NC(=O)COc1nn(C)c2nc(C)cc(C)c12	48.1%
CC(C)CC(=O)N1CCC(c2nnc3n2CCCCC3)CC1	-16.5%
O=C(CCn1cccn1)NCCOc1ncc(Cl)cc1Cl	53.3%
CCCNC(=O)CCNC(=O)N1CCc2c(F)ccc(F)c2C1	71.7%
Nc1nccc(-c2c[nH]nc2C2CCCCC2)n1	41.2%
Cc1ncsc1C(=O)NC1CCN(CCC#N)CC1	14.4%
CN(Cc1cccnc1)C[C@H]1OC[C@@H]2CCN(c3ncccn3)C[C@@H]21	14%
Cn1c2ccc(F)cc2c2ncn(CCN3CCOCC3)c(=O)c21	45%
Cc1nc(CN2CCCC2c2nc(C(C)C)no2)cs1 (stereo not drawn)	36.8%
Cc1cc(-c2cnn(CCNC(=O)c3cnn(C)c3)c2C2CC2)on1	10%
COc1ccc(N2CCN(C(=O)C(C)n3cc(Br)cn3)CC2)cc1 (stereo not drawn)	30%
O=C(Nc1nc2c(s1)CN(S(=O)(=O)C1CC1)CC2)c1ccccn1	39.3%

SMILES	INHIBITION
O=C(CCn1cc(Cl)cn1)N1CCC2(CC1)[C@H](O)C[C@@H]2OCCO	75.7%
CCN(C(=O)CN1CCCC1Cc1ccccc1)c1ccccc1 (stereo not drawn)	75.7%
CCN(C(=O)c1ccc2nnc(C3CCN(S(C)(=O)=O)C3)n2c1)C(C)C (stereo not drawn)	33.1%
CN(Cc1cccs1)C(=O)CN1CCCC(Cn2cncn2)C1 (stereo not drawn)	-4.16%
Cc1nn(C)cc1CC(C#N)C(=O)Nc1cccc(O)c1 (stereo not drawn)	3.58%
Cc1nccc(NCc2cncc3c2CCN(CC2CC2)C3)n1	84.7%
CC(=O)NCCNC(=O)CN1CCOC(Cn2cc(C)cn2)C1 (stereo not drawn)	25.6%
Clc1ccccc1OCCc1cc(C2CCNC2)n[nH]1 (stereo not drawn)	-57.4%
CCOCCNC(=O)[C@@H]1CCCN1c1nccc(Nc2ccccc2)n1	6.55%
O=C(N1CCOCC1)N1C[C@@H]2CC[C@H]1CN(C1Cc3ccccc3C1)C2	-43.5%
CCC(CO)N(Cc1cccnc1)C(=O)c1ccoc1C (stereo not drawn)	3.13%
COc1cccc(Cl)c1C(C(=O)O)N(C)Cc1c(C)n[nH]c1C (stereo not drawn)	57.6%
Cc1nnsc1C(=O)NCc1cccnc1N(C)C	51.5%
Cc1ccc(C(CNCC2CC2)N2CCOCC2)s1 (stereo not drawn)	-23.2%
CNc1cc(C(=O)N(C)Cc2cc(-c3cccs3)n[nH]2)ccn1	47.6%
CCOC(=O)[C@@H]1[C@H]2CN(C(=O)OC)CCN2C[C@H]1c1ccccc1	-43.6%
Cc1ccc(CN2CCC3(CC2)CCN(C(=O)c2cccn2C)C3)cc1	6.27%
CCCS(=O)(=O)CCN1CCN(C(C#N)c2ccccc2)CC1 (stereo not drawn)	-4.93%
O=S(=O)(Nc1c(F)cccc1N1CCCC1)c1cncc(F)c1	27.6%
CC(C)CCn1[nH]c(CNc2ccccc2)nc1=O	-7.9%
CCS(=O)(=O)N1Cc2ccccc2CC1C(=O)OCc1c(C)noc1C (stereo not drawn)	-16.3%
Cn1cc(N2CCCC(NCc3cccc4c3OCCCO4)C2)cn1 (stereo not drawn)	11.1%

SMILES	INHIBITION
CN1CCC/C1=N\S(=O)(=O)c1ccc(NC(=O)Cc2cccs2)cc1	-6.14%
CCN1CC(CN(C)Cc2nc(-c3ccoc3)oc2C)CC1=O (stereo not drawn)	39.6%
CNC(=O)c1c(C)cccc1NCC(=O)Nc1cc(C)nn1C	19.1%
Cc1nc(NC(=O)NCc2nc3cccc(C)c3n2C)oc1C	38.6%
CC(C)c1noc(CN(C)C(c2ccc(F)cc2)c2cccnc2)n1 (stereo not drawn)	38.6%
O=S1(=O)CCN(Cc2cccnc2)[C@H]2CCN(c3ncccn3)CC[C@H]21	46.8%
CCc1ccc(NC(=O)c2cnc(N3CCCC3)nc2C)cc1	-55.4%
O=C(Nc1ccc(Br)cc1F)c1ccc(N2CCOCC2)nn1	52.3%
CN(C)c1ncccc1NC(=O)C1CN(Cc2ccccc2)CCO1 (stereo not drawn)	85.1%
CC(NC(=O)NCCCN(C)S(C)(=O)=O)c1ccc(Cl)cc1 (stereo not drawn)	62.6%
COc1ncccc1C(=O)N1CC[C@H]2C[C@@H](c3noc(C)n3)O[C@@H]2C1	15.4%
COCCN1C(=O)CCC12CCCN(C(=O)NC(C)C)CC2 (stereo not drawn)	18.6%
CC(NC(=O)NC1CCN(Cc2ccncc2)CC1)c1ccccc1F (stereo not drawn)	68.9%
CSCCC(=O)N1CCCC(n2ccnc2)C1 (stereo not drawn)	-6.14%
CN(Cc1cncnc1)[C@@H]1CN(C(=O)C2CC2)[C@@H]2CCCO[C@H]12	-7.7%
N#Cc1ccc(CNC(=O)C2=NN(c3ccccc3)C(=O)CN2)cc1	-72.2%
Cc1nc(CN2C(=O)CCC23CCN(c2ncccc2C)CC3)cs1	37.2%
Cc1nc(-c2cn(CCN)nn2)n(-c2ccc3c(c2)CCC3)n1	56.5%
O=c1[nH]cc(N2CCOCC2)c(=O)[nH]1	-56.8%
CC(C)Oc1ncccc1CNC(=O)N1CCOCC1	65.6%
O=C(c1ccccc1)N1CCCN(C(=O)c2ncncc2Cl)CC1	74%
COCCCNc1ncnc2c1CCN(C(=O)CC1C=CCC1)CC2 (stereo not drawn)	48.2%

SMILES	INHIBITION
N#Cc1ccc(OCCN2CCNC(=O)C2c2cccs2)cc1 (stereo not drawn)	3.04%
CNc1cc(C2CCCN2C(=O)CCc2ccccc2F)ccn1 (stereo not drawn)	22%
COC(=O)CNC(=O)c1nc(-c2ccccc2OC)c2cnccn12	54.9%
NC1CCN(S(=O)(=O)c2ccc(C(=O)N3CCSCC3)cc2)C1 (stereo not drawn)	2.49%
O=C(NCCO)C1(CC2CC(c3ccc(F)cc3)=NO2)CCOCC1 (stereo not drawn)	22.8%
COCCN1CCC2(CCN(Cc3ccc(OC)cc3)CC2)C1=O	38.3%
Cc1ccc(C(=O)N2CCCN(Cc3cscn3)CC2)o1	7.67%
Cc1ncnc2c1CCN(C(=O)c1cccn1C)CC2	-0.388%
Cc1cc2cccc(NC(=O)N3CC[C@H]4CC[C@@H](C3)N4C)c2o1	-4.01%
COc1cccc(CNC(=O)c2cccnc2N)c1	0.207%
c1cncc(COC[C@H]2CC[C@H]3[C@H](CCN3Cc3nccs3)O2)c1	39.2%
C[C@@H](NC(=O)c1cccnc1)c1onc(-c2ccccc2)c1C(=O)O	7.5%
COc1ccc2nc(C3CC3)cc(C(=O)NCc3noc(C)n3)c2c1	57.2%
Cc1cnc(C(=O)N(CCN(C)C)Cc2ccc(Cl)cc2)cn1	12.2%
Cc1cc(NC(=O)N2CCN(C)CC2C)n(Cc2ccccc2)n1 (stereo not drawn)	43.4%
NC(=O)NC(=O)CCN1CCCC1c1cccc2c1OCCO2 (stereo not drawn)	27.7%
O=C(CCO)N1C[C@@H]2CC[C@H]1CN(C1Cc3ccccc3C1)C2	-43.5%
Cn1cnc2c1CCN(CCCOc1ccc(S(C)(=O)=O)cc1)C2	49%
NCC1CCN(C2CCN(c3ccc(-c4ccco4)cc3)CC2)C1 (stereo not drawn)	92.8%
COCCOCC1(CNCc2cccc(OC)c2)C[C@@H](O)[C@@H](O)C1 (stereo partly drawn)	12.4%
Cc1nc(C)n(CC2CCCCN2CCOc2ccc(C#N)cc2)n1 (stereo not drawn)	42%
C[C@@H]1CN(CCC(=O)NCc2ccccc2Cl)CC[C@@]1(O)C1CCC1	41.4%

SMILES	INHIBITION
c1csc(CN2CCCN(c3ccc(Cn4ccnc4)cn3)CC2)c1	52.6%
CCc1ncc(CN[C@@H]2CCCN(C(C)=O)[C@H]2c2ccc(C)s2)cn1	23.2%
CC(C)N1CCC(CC(=O)N(C)CC(=O)c2ccc(O)cc2)CC1	1.98%
Cc1ccc(-c2n[nH]cc2CNCCn2cccn2)o1	77.6%
CCc1cccc(OC2CN(C(=O)[C@@H](N)CCSC)C2)c1	23.9%
CCOc1cc(/C=C/c2ncc(C(=O)O)s2)cc(Br)c1O	-13.3%
Cn1cnnc1S(=O)(=O)C1CCN(S(=O)(=O)c2ccccc2F)CC1	15.7%
Cc1ccc(C(=O)N2CCCN(Cc3cccs3)CC2)n1C	6.683%
Cc1ccc2[nH]c(C3CCN(C)CC3)nc2c1	-17.9%
CC(C)c1noc(-c2ccc(NCC3CCCOC3)nc2)n1 (stereo not drawn)	-118%
Cc1cc(F)cc(S(=O)(=O)Nc2ccn(CCCC#N)n2)c1	26%
Cc1c(C2CCOC(C)(C)C2)nc(N)c(C#N)c1-c1ccc(O)cc1 (stereo not drawn)	30.1%
CN1CCC(c2nccnc2Nc2cnccn2)CC1	9.98%
COc1cccc(F)c1C(C)NC(=O)NCc1cnc(C)s1 (stereo not drawn)	-8.66%
CN(Cc1ncnn1C)c1ccnc(Cc2ccccc2)n1	-7.16%
CCN(CC(=O)NC(C)C)S(=O)(=O)N1CCCCCC1	-12.6%
Cc1nc2n(n1)CC(Nc1nc(C(F)(F)F)nc3ccccc13)CC2 (stereo not drawn)	-59.3%
Cc1ccc(N2CCO[C@H]3CN(Cc4ccncc4)C[C@H]32)nn1	22.7%
CN(C)c1cc(C(=O)N2CCCN(Cc3cscn3)CC2)ccn1	20.1%
Cc1nn(C)c(C)c1C1CCCN1c1ncnc2sccc12 (stereo not drawn)	70.5%
